From the supplement of paper PMC5499739
Over roughly 16,000 sequences, “Z-score” has its median near -0.37; the highest 2% begin near 3.1. The sample holds the highest values, similar sequences and a random draw of the others, so the mix is not that of the screen.

System: RBM10 RRM1-ZnF-RRM2 (GST-tagged construct)
Assay: RNAcompete 7-mer binding Z-score; higher = stronger binding preference
Procedure, shortened: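 Bound RNA was identified by microarray hybridisation after GST-tagged RBM10 constructs (20 pmol) had been mixed with 1.5 nmol of a designed pool of 241 399 RNAs up to 41 nt, transcribed from microarray-derived DNA templates. Binding ran for 30 min at 4°C in 1 ml Hepes pH 7.8 buffer with KCl, NaCl, glycerol, DTT, BSA and glutathione Sepharose beads, with four 2-min washes at 4°C afterwards. For every heptamer motif, a one-sided Z-score for enrichment was computed across the probes that contained it.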

Sequence | RNAcompete 7-mer binding Z-score
AAGAUUU | -0.588
UUGGGUA | 1.95
CUCGAAG | -0.318
CUGGGGA | 1.32
GGGGGAA | 2.61
GCGGGAU | 2.38
ACGUAAU | -0.417
UAGACGC | -0.333
CGCGGGA | 1.16
AAGAUAA | -0.0233
GUAGUGA | 1.1
AAGUGCG | 0.698
GGGGGGU | 3.13
CUGGGCG | 1.05
CAGGAAA | 1.26
CGCUGGA | -0.027
CCGUUUU | -1.01
GUUGGGG | 3.69
GUCCACU | -0.653
ACUAGGC | -0.235
UAACUAC | -0.551
GGCAUGA | 0.876
CUGGUGG | 1.22
GUUAUCU | -0.395
GUAGGGG | 4.66

Sequence | RNAcompete 7-mer binding Z-score
UGUAACU | -0.358
CGGGAAC | 1.5
UCUUAGC | -0.817
UAGGAGC | 1.74
UGUAAAG | 0.257
AAGGGGC | 3.1
GCGCUGU | -0.191
GAGGAAG | 3.52
GUAUUGA | -0.107
GAGGGGC | 2.44
CUCCGAC | -0.664
UCUGUUA | -0.795
UGGGACG | 2.27
AGCGCGC | -0.282
GGUGGGG | 4.34
GGGGGCG | 2.58
GUAGUCU | -0.256
GGCAAGG | 3.47
GGGUAGG | 4.42
AUGGGAA | 4.29
CCGGUGC | -0.136
AUAUACC | -0.628
GCGGUGA | 1.39
GCUCGUU | -0.577
UCGGGUA | 1.57

Sequence | RNAcompete 7-mer binding Z-score
GGGAUAC | 2.71
GAUGAAC | 0.385
CUGGAGG | 1.11
CGACGUG | 0.25
UAGUGAC | 0.21
AUUCGGA | 0.243
CCUCCAA | -0.857
GCGGGUU | 2.54
UCGGGUG | 1.96
UGCGCUG | -0.103
CGUGGGG | 3.57
CCUCGGC | -0.701
AAUGGAA | 3.27
ACAGAUU | -0.242
UAGAAGU | 0.319
UCCUUAA | -0.715
CUAGAUU | -0.661
GGGAUGA | 3.59
AAUGGGA | 4.69
UAACGCU | -0.646
CGGGUGU | 1.83
GAUAUUG | 0.283
UAGGCGG | 1.79
UGGCUAU | -0.00148
GGGUGGC | 2.45

Sequence | RNAcompete 7-mer binding Z-score
UCAACCC | -0.752
GUAAGGA | 3.28
AAGGGUC | 2.01
AGAGACC | -0.774
GGUAAAG | 3.35
UGUGGGA | 2.96
AGGGUCA | 1.51
GGAUCGC | 0.538
CGGGUAA | 1.81
AAAGAAC | -0.0343
CGUGGGU | 2.43
AUGGGCA | 2.7
CGAGGUA | 1.8
UGAAGGA | 2.95
AUGCGCG | -0.0889
UAGGGUG | 4.51
CGCAAAC | -0.588
CGAACUC | -0.719
GCACGGU | 0.519
AGAUGGU | 1.63
CGAGCGG | 3.33
AAGGGAG | 4.04
GUGUGGU | 1.87
UAUGAGG | 1.54
GGGAGGC | 3.2

Sequence | RNAcompete 7-mer binding Z-score
AAGGGGU | 4.33
GGUUGGG | 4.42
AAGUGGG | 3.5
AAGUUAC | -0.289
GGGGGGC | 2
GUGGAAA | 2.46
CUCUUCC | -0.879
AGGGGUC | 1.76
ACGCUUU | -0.865
UGGCUUU | -0.464
CAUAGGA | 0.756
AAGCGGU | 1.03
GAAGUCG | 0.428
CGGCUGA | -0.0306
GUAAAAA | 0.253
UUAGGGA | 2.36
CAUCCCU | -0.69
CAAGGUG | 2.13
UGGGUGG | 4
GGAGGGU | 3.8
UUGGGUG | 3.43
GGGAAUU | 1.91
AUGUGGC | 0.84
CAAGUGA | 0.228
UCCUGAC | -0.788

Sequence | RNAcompete 7-mer binding Z-score
CGAGCGU | 0.166
AGCGGGA | 3.24
CUGGGUA | 1.78
GAAGGCA | 2.46
GUGGGGG | 4.18
ACGAGGC | 0.742
GCAAGGA | 2.65
CCGGAGG | 0.876
UUGGGAA | 1.92
UGGGGGA | 3.33
GGUUAGG | 4.22
AAAGGGU | 4.71
AUAUUAG | 0.0313
GGACAGA | 1.44
CAGGGGG | 2.58
UGGCACA | 0.497
UCAUAUC | -0.613
AUGGCGU | 0.705
GGGGUAU | 2.98
GGGGUGG | 4.09
CGGGGUG | 3.36
AUGGGUG | 3.74
GAUCGGA | 0.785
CUAAGGG | 1.35
CGGUGGG | 3.18

Sequence | RNAcompete 7-mer binding Z-score
AAGGAAG | 4.04
GAAGGAC | 2.8
ACACCCU | -0.941
UGAGCGG | 2.06
GGUGAAA | 1.83
GCGUGGG | 3.66
ACGUGGG | 2.48
AUCUCUG | -0.846
UGAAGGU | 2.14
AGAAGAG | 1.61
UGCGCAG | 0.0677
UCGGUGA | 0.479
AGGGGGC | 1.4
GGGAUAG | 3.83
CCACGCA | -0.664
AGUGGAU | 2.33
GGGGAUG | 3.68
AGGGAUC | 1.32
GGGUAGU | 3.17
CGAUUAA | -0.493
GAAGGGA | 4.75
CGCAACU | -0.825
GGGUAAG | 3.97
UGGGAAU | 2.42
GAUCGUU | -0.464

Sequence | RNAcompete 7-mer binding Z-score
GGGAGCC | 0.891
AACUCGU | -0.861
CAUGGGA | 2.16
UAUGUCC | -0.785
UGAGGGG | 3.5
AACAUGC | -0.435
GGCGGGG | 3.64
CGGUGGA | 2.27
GAAGGAG | 4.52
UCGGCCG | -0.795
CUGGGAU | 0.964
AAGUCUU | -0.697
CGAAGUU | -0.235
AAGGAGA | 3.18
AAUUGUG | -0.00512
GCUUAAG | -0.439
UAGGGCA | 2.23
UAGGAGG | 2.94
GGAUUGG | 3.28
UGGGAUU | 1.63
GGGUAGA | 3.84
UGGUUGA | 1.31
UGAAGCG | 0.581
AAGAUGU | 0.13
UUGGUGG | 2.09

Sequence | RNAcompete 7-mer binding Z-score
GGAUAGA | 2.48
UAAGGGA | 3.09
UGGAUGG | 3.42
GGGGUUC | 1.83
UAUUCAA | -0.606
GAAGGUG | 4.37
GAGCGAC | 0.177
UUCCUGA | -0.763
AAGGUGA | 3.62
AAGAGGG | 3.05
ACAAGGA | 1.94
AUGGGGG | 3.84
CGGGGGA | 2.53
AACCACA | -0.275
CCGGCAC | -0.388
AUGAGGG | 4.32
AAGAGGU | 1.66
UAGGGAU | 2.48
GAUGGGA | 3.8
CCGAUUG | -0.606
CCCACCC | -0.337
UUAAAGC | -0.439
GGUUAGC | 1.03
ACUCACG | -0.708
UUUGAUC | -0.719

Sequence | RNAcompete 7-mer binding Z-score
UGCAACC | -0.504
GUGGUAU | 1.08
GGCGGGC | 1.97
UGGGGUG | 4.14
UUAGUAA | -0.355
GGAGGUG | 3.64
UGUAGAG | 0.978
AUGGGGC | 2.6
UCAGUCA | -0.493
UCGGGGU | 1.76
AUGACCC | -0.57
UGGUGAU | 0.727
GCAGGGA | 2.94
UACCCCU | -0.65
GAGAAGG | 4.54
GCAAGGG | 3.28
GUGGGAC | 2.4
GACGGCG | 0.836
